Source: PubChem BioAssay (National Center for Advancing Translational Sciences (NCATS))
DRD3 agonist: qHTS of D3 Dopamine Receptor Agonist: qHTS | D3R DiscoveRx beta-arrestin cells, luminescence, 90 min | max activation, % | 410,000 compounds, 0.58% hits; in the data active = max activation above about 30%; note: 0% is about no effect
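Agonist-mode cell screen: cells plated at 1500/well and incubated overnight at 37 °C, then exposed to library compounds for 90 min at 37 °C. Detection reagent was added for 30–60 min at room temperature, and luminescence was read.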
GLP1R inv ag: qHTS of GLP-1 Receptor Inverse Agonists (Inhibition Mode). Glucagon-like peptide 1 receptor (Homo sapiens), P43220. Potency, µM (top dose mostly 38.3 µM), for the others: at the highest dose activity change, negative = inhibition, hits mostly inhibitors. AID 624417, 2012. HEK293 GLP-1R CRE-luciferase, luminescence, 24 h; GLP-1R form is constitutively active. 410,000 compounds, 1.6% hits; note: potency is the fitted concentration of half-maximal effect; % is set by controls: 0 for no effect and ±100 for the full control effect; nearly all actives have a fitted effect of over 55% in size
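HEK293 cells stably co-expressing constitutively active GLP-1R and a cAMP-responsive luciferase reporter were seeded in DMEM with 10% Nu serum, given compounds after 12 h, and incubated 24 h at 37 deg C. Luminescence was then read.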
GLP1R ag: qHTS of GLP-1 Receptor Agonists | HEK293 GLP-1R CRE-luciferase, luminescence, 4-6 h; cells express a hypersensitive GLP-1R form | Potency, µM (series often up to 45.6 µM), for inactives: at the top dose activation, most hits filed as activators | 380,000 compounds, 0.007% hits | AID 624172, 2012; note: potency is the fitted concentration of half-maximal effect; % of control where 0% means no effect
HEK293 tox: qHTS of GLP-1 Receptor Inverse Agonists: Cytotox Screen; HEK293 cAMP-luciferase reporter cells, luminescence, 24 h; Potency, µM (titrated, usually from 38.3 µM), inactives show top-dose activity change, negative = inhibition, hits mostly inhibitors; 410,000 compounds, 0.13% hits; AID 624418, 2012;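 note: loss of luciferase light is scored as toxicity; potency is the fitted concentration of half-maximal effect; % is set by controls: 0 for no effect and ±100 for the full control effect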
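Seeding density was 200 cells/uL; after overnight-length (12 h) culture, 23 nL compounds went on for 24 h at 37 °C. Readout used a luciferase detection reagent, luminescence taken after 12 min at room temperature.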
D3 antag: qHTS of D3 Dopamine Receptor Antagonist: qHTS; D(3) dopamine receptor (Homo sapiens), P35462; D3R cells, DiscoveRx beta-arrestin luminescence, antagonist mode; stronger effect = lower value; max response, negative = inhibition, %; 360,000 compounds, 2.5% hits; AID 652054, 2013; in the data active = max response below about -50%; inconclusive = no clear call, values can overlap the other calls; note: % is set by controls: 0 for no effect and ±100 for the full control effect
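Cells expressing the human receptor were seeded at 1500 cells/well, incubated overnight at 37 degrees C in 5% CO2, then exposed to library compounds with dopamine controls for 90 minutes at 37 degrees C before luminescent detection.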
ClpP mod: qHTS Assay for Activators of ClpP; ATP-dependent Clp protease proteolytic subunit (Bacillus subtilis (strain 168)), P80244; purified B. subtilis ClpP, FRET peptide cleavage, 20 min; Potency, µM (top dose mostly 57.5 µM), for the others: at the top dose activity change, negative = active; 340,000 compounds, 1.9% hits; AID 651965, 2013; active = well fitted falling curve with a large enough effect; inconclusive = small, poorly fitted or top-dose-only effect; inactive = no such curve, though single readings can be large or run the other way; note: potency is the fitted concentration of half-maximal effect; the source files actives as falling curves though it sought activators and does not explain the sign; nearly all actives have a fitted effect of over 65% in size
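FRET quenching reversal measured ClpP activation: 10 microg/mL B. subtilis ClpP at pH 8 with the FRET-FV decapeptide, read at 430 nm after 320 nm excitation. The 20-min minus 0-min signal was scaled between DMSO/no-enzyme wells and ADEP (5.8 microM final).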
ClpP validation: qHTS Assay for Activators of ClpP: Hit Validation of Inhibitors; Potency, µM (titrated, usually from 57.5 µM), without a hit: at the top dose activity change, negative = inhibition, hits mostly inhibitors; purified B. subtilis ClpP, FRET-FV substrate cleavage, 20 min; shares compounds with ClpP mod; 470 compounds, 40% hits; note: potency is the fitted concentration of half-maximal effect; % is set by controls: 0 for no effect and ±100 for the full control effect; nearly all actives have a fitted effect of over 70% in size
* marks the source's active call; other numbers are inactive results; ? = inconclusive; / = not tested or not shown. In the library only some 5.7% were active in any assay of this set; here they are far more common. Unless noted, calls come from the whole dose curve; as a rule, active = well fitted curve in the direction sought with a large enough effect; inconclusive = small, poorly fitted or top-dose-only effect, or another doubt; inactive = no such curve, though single readings can be large; an effect the other way counts as inactive or inconclusive.

SMILES	DRD3 agonist	GLP1R inv ag	GLP1R ag	HEK293 tox	D3 antag	ClpP mod	ClpP validation
COc1ccc(-c2cc(C(=O)N(C)CC(=O)Nc3cccc(F)c3)c3ccccc3n2)cc1	1	?	-19%	?	15	6.3µM*	24µM*
O=S1(=O)CC(N2CCN(CCO)CC2)CN1Cc1ccc(F)cc1 (stereo unspecified)	0	-16%	3%	2%	0	-4%	/
COc1ccccc1CNC(=O)COCc1cc(-c2cccs2)on1	-11	-14%	/	-11%	/	-5%	/
CCC(=O)N1CCc2cc(Br)cc(S(=O)(=O)CCC(=O)Nc3ccc(CC)cc3)c21	7	6%	/	2%	/	3%	/
CC(C)OC(=O)c1c(-c2ccccc2)c(-c2ccccc2)nn(C)c1=O	12	-27%	/	2%	/	1%	/
COc1ccc(S(=O)(=O)N2CCN(S(=O)(=O)c3ccc4c(c3)OCCO4)CC2)cc1C	1	2%	1%	-3%	-13	4µM*	0%
CN(C)CCN(C)C1CN(C2CCCC2)S(=O)(=O)C1 (stereo unspecified)	8	17%	-6%	-6%	7	1%	/
O=C(NC1CCCCC1)N(Cc1cc2cc3c(cc2[nH]c1=O)OCCO3)CC1CCCO1 (stereo unspecified)	-6	45%	2%	-22%	-4	10µM*	?
Cc1ccc(C)c(Nc2nc3c(S(=O)(=O)c4ccccc4)nnn3c3ccccc23)c1	3	16%	1%	56%	1	55%	22µM*
COc1cc2ccccc2cc1C(=O)NCC(c1cccs1)N(C)C (stereo unspecified)	-35	?	13%	2%	-10	3.2µM*	?
Cc1cc(-c2ccccc2)c2nncn2n1	2	14%	-3%	-10%	23	7.9µM*	22µM*
COc1cc(Cl)c(CN2CCCC(CO)(Cc3ccccc3)C2)cc1OC (stereo unspecified)	-3	?	23%	-5%	12	/	/
Cc1cc(C)cc(N(CC(=O)Nc2ccc(-c3nc4ccc(C)cc4s3)cc2)S(C)(=O)=O)c1	-3	-11%	-9%	-9%	-30	10µM*	19µM*
CNc1ccc(Br)cc(C(=O)/C=C/c2cc(OC)ccc2OC)c1=O	-7	?	-8%	?	0	-10%	/
CN(C)c1ccc(NC(=O)Nc2ccc3c(c2)c(=O)n(C)n3-c2ccccc2)cc1	-5	?	28%	-30%	0	-11%	/
COc1ccc(Cn2ccc3nc(C)c(C(=O)NCc4ccc(SC)cc4)cc3c2=O)cc1	3	12%	/	-10%	/	184%	24µM*
COC(=O)Nc1c(-c2ccccc2)nc2ccccn12	2	3%	2%	-25%	-24	7.9µM*	27µM*
CC1=C(C(=O)Nc2ccccc2)C(c2ccc3c(c2)OCO3)C2=C(CCCC2=O)N1 (stereo unspecified)	0	0%	-1%	-4%	7	-26%	/
CCc1cccc(OCCn2ccnc2)c1	-7	-22%	-2%	2%	?	-3%	/
Cc1ccc(NC2=C(NCCO)C(=O)c3ccccc3C2=O)cc1	0	-9%	2%	10%	-12	2%	/
COc1ccc2cc(C(=O)NC3CCCCC3)c(=O)oc2c1	-7	0%	5%	-3%	24	2.2µM*	22µM*
CCC(C)c1ccc2oc(-c3ccc(NC(=O)c4ncn[nH]4)cc3)nc2c1 (stereo unspecified)	1	89%	-16%	6%	-18	10µM*	22µM*
CC(C)(C)C1CCc2c(sc(NC(=O)c3ccco3)c2C(N)=O)C1 (stereo unspecified)	9	15%	0%	4%	8	107%	31µM*
O=C(NCCSc1c(-c2ccccc2)[nH]c2ccccc12)c1cc2ccccc2oc1=O	-3	?	0%	-7%	-10	32%	8%
CCCNC(=O)c1ccc(-c2nc3ccccc3s2)s1	-7	?	-20%	23%	3	2.8µM*	24µM*
SMILES	DRD3 agonist	GLP1R inv ag	GLP1R ag	HEK293 tox	D3 antag	ClpP mod	ClpP validation
Cc1ccc(OCCCN2CCOCC2)c([N+](=O)[O-])c1	-10	14%	9%	5%	?	-1%	/
O=S(=O)(c1cccc2ccccc12)N1CCN(c2nc(-c3cccs3)nc3ccccc23)CC1	/	/	/	/	/	4%	/
Cc1ccc2c(c1)COc1c3ccc(C(=O)NCC4CC4)cc3nn1-2	7	14%	4%	17%	-12	4%	/
Cc1ccc2oc(-c3ccc(NC(=O)c4ccc5c(c4)OCO5)cc3)nc2c1	10	33%	-3%	2%	36	3.2µM*	12µM*
O=C(Nc1sc2c(c1C(=O)NC1CCCCC1)CCC2)c1ccco1	-6	0%	-4%	7%	8	110%	?
Cc1ccn(CC(=O)NC2CCCN(Cc3ccc(CC(C)C)cc3)C2)n1 (stereo unspecified)	-4	?	7%	-8%	-2	3%	/
COc1ccccc1C(=O)Nc1cc(-c2cccc(Br)c2)nn1-c1ccccc1	-11	0%	/	6%	/	4µM*	19µM*
O=C(Nc1cccc(Br)c1)c1cc(S(=O)(=O)N2CCCCC2)c[nH]1	-5	3%	/	-8%	/	51%	-19%
Cc1ccc(CNCc2c(C(=O)O)c(C)n(Cc3ccc(C)cc3)c2C)cc1	6	-4%	/	-1%	/	0%	/
COc1ccc(CN(Cc2ccccc2)C(=O)c2ccncc2)cc1COc1ccc(NC(C)=O)cc1	/	/	/	/	/	1%	/
CC(C)C[C@H](NC(=O)[C@H](Cc1ccccc1)NC(=O)c1cnccn1)B(O)O	7	/	/	/	/	/	/
COc1ccccc1NC(=O)c1sc2nc(N3CCOCC3)c3c(c2c1N)CCCC3	2	35%	-6%	13%	7	8.9µM*	?
COc1ccc(C(=O)OCC(=O)Nc2ccccc2)cc1[N+](=O)[O-]	-3	2%	22%	-1%	-3	1%	/
O=C(COC(=O)Cc1c(Cl)cccc1Cl)NCc1ccccc1	-6	-22%	14%	6%	24	1%	/
